# This is a sample that favours compounds with a hit; in the whole collection about 19% have one here.
# IL-1B inflam inh = qHTS for Inhibitors of Inflammasome Signaling: IL-1-beta AlphaLISA Primary Screen | THP-1 LPS/ATP IL-1B secretion, AlphaLISA, 16 h; stronger effect = lower value | activity change, % at 57.5 µM | 360,000 compounds, 4.7% hits; in the data active = activity change below about -50%; inconclusive = mostly about -30% to -49%
#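 Secreted IL-1B measured by AlphaLISA bead assay after 16 h compound exposure of THP-1 cells; compounds (final up to 57.5 uM) added 1 h before LPS (250 ng/mL) and ATP (1.25 mM) stimulation; lower signal means less secretion.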
# HT1080 IDH1KD tx = qHTS for induction of synthetic lethality in tumor cells producing 2HG: qHTS for the HT-1080-IDH1KD cell line; 360,000 compounds, 2% hits; Potency, µM (series often up to 46.1 µM), without a hit: at the top dose activity, negative = toxicity, hits mostly cytotoxic; HT-1080 IDH1 knockdown viability, ATP luminescence, 48 h; AID 686971, 2013;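 note: potency is the fitted concentration of half-maximal effect; 0% = DMSO wells and -100% = cell-free medium wells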
#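 CellTiter-Glo luminescence after 48 h compound exposure at 37 degrees C of IDH1-knockdown HT-1080 cells in 5% FBS RPMI. %Activity scaled between DMSO wells and cell-free media wells, with curves fitted and assigned curve classes.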
# TDP1 cell noCPT = qHTS for Inhibitors of human tyrosyl-DNA phosphodiesterase 1 (TDP1): qHTS in cells in absence of CPT. DT40 Tdp1-/- hTDP1 cells, no CPT, ATP luminescence, 48 h. Potency, µM (highest dose often 46.2 µM), for the others: at the top dose activity change, negative = growth inhibition, most hits filed as inhibitors. 420,000 compounds, 15% hits; note: potency is the fitted concentration of half-maximal effect; nearly all actives have a fitted effect of over 55% in size
#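 Growth of hTDP1-complemented DT40 Tdp1-knockout cells is measured by ATP luminescence after at least 48 hr compound exposure at 37 °C, with DMSO substituting for the 20 nM CPT used in the parallel screen.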
# DT40 TDP1 CPT = qHTS for Inhibitors of human tyrosyl-DNA phosphodiesterase 1 (TDP1): qHTS in cells in presence of CPT; chicken DT40 Tdp1-/-;hTDP1 cells + 20 nM CPT, ATP luminescence, 48 h; Potency, µM (top dose mostly 46.2 µM), for the others: at the highest dose activity change, negative = growth inhibition, usual class: inhibitors; 420,000 compounds, 12% hits; note: potency is the fitted concentration of half-maximal effect; nearly all actives have a fitted effect of over 55% in size
#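 Cell growth measured by CellTiter-Glo luminescence after a minimum 48 h, 37 C compound exposure with 20 nM CPT in Tdp1-knockout DT40 cells stably expressing hTDP1, seeded 400/well; qHTS titration format.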
# HT1080NT lethal = qHTS for induction of synthetic lethality in tumor cells producing 2HG: qHTS for the HT-1080-NT fibrosarcoma cell line. HT-1080-NT fibrosarcoma viability, CellTiter-Glo ATP luminescence, 48 h. Potency, µM (highest dose often 46.1 µM), for the others: top-dose activity, negative = less viability, hits mostly cytotoxic. 360,000 compounds, 1.6% hits;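 note: NT is the 2HG producing partner of a matched IDH1 knockdown line; potency is the fitted concentration of half-maximal effect; 0% = DMSO-treated cells and -100% = media-only wells without cells; nearly all actives have a fitted effect of over 55% in size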
#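 750 cells/well, RPMI + 5% FBS; 2 h settle, compound pin-transfer, 48 h at 37 degrees C. CellTiter-Glo 10 min RT, luminescence. Normalized to DMSO and media-only wells.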
# ELG1 repair inh = qHTS screen for small molecules that inhibit ELG1-dependent DNA repair in human embryonic kidney (HEK293T) cells expressing luciferase-tagged ELG1; HEK293T ELG1-luciferase reporter, luminescence, 16 h; DNA damage induced by 5-fluorouridine; Potency, µM (series often up to 46.1 µM), inactives show at the highest dose activity change, negative = inhibition, usual class: inhibitors; 330,000 compounds, 2.3% hits; AID 504467, 2011; note: potency is the fitted concentration of half-maximal effect; nearly all actives have a fitted effect of over 55% in size
#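 HEK293T cells expressing luciferase-tagged ELG1 (2,000/well) received 5-Fluorouridine plus compound or DMSO for 16 hr at 37 °C. Luciferase was read by ONE-Glo luminescence after 30 min at room temperature.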
# An asterisk follows results filed as active; ? = inconclusive; nt = not tested or not shown; ! = a repeat was not active. Unless noted, calls come from the whole dose curve; as a rule, active = well fitted curve in the direction sought with a large enough effect; inconclusive = small, poorly fitted or top-dose-only effect, or another doubt; inactive = no such curve, though single readings can be large; an effect the other way counts as inactive or inconclusive. Unless noted, % is set by controls: 0 for no effect and ±100 for the full control effect.
SMILES,IL-1B inflam inh,HT1080 IDH1KD tx,TDP1 cell noCPT,DT40 TDP1 CPT,HT1080NT lethal,ELG1 repair inh
O=[N+]([O-])c1ccc(NCCNS(=O)(=O)c2ccccc2)c(C(F)(F)F)c1,-1.2,?,18.4µM*,25.9µM*,?,-10.1%
COc1cccc(-c2cccc(NC(=O)C3CCN(CCCn4cccn4)CC3)c2)c1,-15.3,0.7%,?,-0.5%,-12.2%,nt
Cc1ccc(C(C)C)c2oc(=O)cc(-c3ccc(-c4ccc(C(F)(F)F)cc4)cc3)c12,0.0,11.3%,20.6µM*,14.6µM*,8.7%,?
Cc1cccc2cc(CN(Cc3ccco3)C(=O)N3CCCC3)c(=O)[nH]c12,nt,nt,nt,nt,nt,-1.8%
CC(=O)c1ccc(N2CCN(S(=O)(=O)c3cc(-c4cc(C)no4)ccc3C(C)C)CC2)cc1,-13.0,-17.4%,?,?,4.5%,?
Cc1ccc(NC(=O)c2ccc(S(=O)(=O)NCC3CCCO3)cc2)cc1 (stereo not drawn),33.1,9.2%,-16.0%,-14.8%,0.8%,3.2%
O=C(N/N=C/c1ccc[nH]1)c1cccnc1,3.7,-1.2%,6.51µM*,14.6µM*,12.6%,8.2%
Cn1nc([N+](=O)[O-])nc1Sc1ccc(Cl)cc1,10.2,16.2%,?,?,18.5%,1.0%
CO[C@H]1C[C@@H]2CC[C@@H](C)[C@@](O)(O2)C(=O)C(=O)N2CCCC[C@H]2C(=O)OC([C@H](C)C[C@@H]2CC[C@@H](O)[C@H](OC)C2)CC(=O)[C@H](C)/C=C(\C)[C@@H](O)[C@@H](OC)C(=O)[C@H](C)C[C@H](C)/C=C/C=C/C=C/1C (stereo partly drawn),nt,nt,0.0092µM*,0.0103µM*,nt,nt
CC(=O)c1c(C)n([O-])c2cc(F)c(F)cc2[n+]1=O,-99.8*,?,-27.6%,?,?,?
CCN(CC)C(=O)c1sc2nc(-c3ccncc3)[nH]c(=O)c2c1C,11.4,-9.1%,5.8%,-14.8%,0.0%,-1.2%
Cc1cc(C)c2c(-n3cccc3)c(NC(=O)OC(C)C)sc2n1,-3.9,-7.1%,20.6µM*,18.4µM*,-1.2%,?
CCN1C(=O)C(CC(=O)Nc2ccccc2)S/C1=N\c1ccccn1 (stereo not drawn),14.7,?,5.7%,5.8%,?,14.0%
Cc1cc(-c2n[nH]c(=S)n2/N=C/c2cccc(O)c2)n[nH]1,17.7,12.3%,-23.1%,-15.8%,-13.9%,0.0%
Cc1ccccc1Oc1cc(NC(=O)Cn2cnc([N+](=O)[O-])c2)cc([N+](=O)[O-])c1,0.5,-21.3%,?,16.4µM*,-12.4%,-10.6%
O=C(Nc1ccccc1)c1nc[nH]c1C(=O)NCCCCNC(=O)c1[nH]cnc1C(=O)Nc1ccccc1,-16.5,4.6%,11.6µM*,6.51µM*,10.7%,?
CCc1ccc(N(C(=O)c2snc(C(N)=O)c2N)C(C(=O)NC2CCCC2)c2ccco2)cc1 (stereo not drawn),-63.5*,?,?,?,?,?
O=C(NCc1cccnc1)c1ccc(COc2ccc(Cl)cc2Cl)o1,43.9,-14.2%,?,?,-4.1%,?
Cc1occc1C(=O)NNC(=O)CN1C(=O)NC2(CCCCC2)C1=O,4.6,-3.0%,-15.5%,-3.3%,-7.6%,25.6%
CCCC(O)(CCN1CCCCC1)c1ccc(OCC)cc1 (stereo not drawn),-1.2,-2.7%,?,?,0.0%,-8.7%
COc1ccc(NC(=O)Nc2ccc(F)cc2F)cc1,-21.5,17.5%,5.8µM*,9.2µM*,16.3%,?
O=C(O)c1ccc(N/N=C/c2ccc(-c3ccccc3)cc2)cc1,-17.3,10.3µM*,-6.7%,-7.2%,16.4µM*,?

# Assay outcomes: PubChem, National Center for Advancing Translational Sciences (NCATS)
